This is an account of results in PubChem BioAssay (EPA / NIEHS).

Activity calls are given as the source filed them. Rule for the calls: active = hit-call score of the fitted dose curve at least 0.9, where 1 is the maximum; inactive = score below 0.9.

What all share (settings): mRNA level, 48 h; actives raise or lower the signal
Read-out in assay [1]: Apoptosis regulator Bcl-2 (Homo sapiens) (UniProt P10415)
As to the kind of experiment: LTEA_HepaRG_BCL2: Life Technologies and Expression Analysis (LTEA) Assay for Bcl-2 gene using HepaRG (AID 2283475). The method, boiled down: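 Plated human HepaRG cells are exposed to test chemicals for 48 h across eight concentrations from 100 uM downward in half-log steps (0.5% DMSO). BCL2 expression is then measured by qRT-PCR with housekeeping normalisation and fitted bidirectionally against vehicle.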

Read-out in assay [2]: Bcl-2 (BID) gene, BID (gene 637)
Description: LTEA_HepaRG_BID: Life Technologies and Expression Analysis (LTEA) Assay for Bcl-2 (BID) gene using HepaRG (AID 2283476). The gist of the method:
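Cells are plated, cultured 48 h, switched to serum-free induction medium, then dosed 48 h (100 uM top, half-log steps, 0.5% DMSO). RNA is isolated and BID expression read by qRT-PCR.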

Read-out in the next assay: Caspase-3 (Homo sapiens) (UniProt P42574)
Description: LTEA_HepaRG_CASP3: Life Technologies and Expression Analysis (LTEA) Assay for cysteine-aspartic acid protease (CASP3) using HepaRG (AID 2283477). The method, boiled down: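 In HepaRG liver cells dosed for 48 h at up to 100 uM (eight-point, duplicate), CASP3 expression changes are scored by qRT-PCR. Activity is fitted in both directions with 0.5% DMSO as baseline.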

Read-out in assay [3]: Cytochrome P450 (CYP24A1), CYP24A1 (gene 1591)
As to the kind of experiment: LTEA_HepaRG_CYP24A1: Life Technologies and Expression Analysis (LTEA) Assay for Cytochrome P450 (CYP24A1) using HepaRG (AID 2283478). The method, boiled down:
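Human liver HepaRG cultures receive each chemical for 48 h across an eight-point half-log series topping at 100 uM in 0.5% DMSO. Induction or suppression of CYP24A1 mRNA is scored relative to vehicle after housekeeping-gene normalization.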

Read-out in assay [4]: Cytochrome P450 (CYP1A2), CYP1A2 (gene 1544)
Description: LTEA_HepaRG_CYP1A2: Life Technologies and Expression Analysis (LTEA) Assay for Cytochrome P450 (CYP1A2) using HepaRG (AID 2283479). The gist of the method:
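Assesses CYP1A2 mRNA in human HepaRG liver cells after 48 h chemical exposure at up to 100 uM. Values come from qRT-PCR with bidirectional curve fitting relative to DMSO.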

Read-out in assay [5]: Cytochrome P450 (CYP2B6), CYP2B6 (gene 1555)
As to the kind of experiment: LTEA_HepaRG_CYP2B6: Life Technologies and Expression Analysis (LTEA) Assay for Cytochrome P450 (CYP2B6) using HepaRG (AID 2283481). The gist of the method: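 Using 48 h treatment of HepaRG cells in serum-free induction medium, concentrations spanned half-log steps from 100 uM in 0.5% DMSO vehicle. CYP2B6 mRNA induction or loss is scored by qRT-PCR against DMSO.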

Read-out in assay [6]: Cytochrome P450 2C19 (Homo sapiens) (UniProt P33261)
Description: LTEA_HepaRG_CYP2C19: Life Technologies and Expression Analysis (LTEA) Assay for CYP2C19 using HepaRG (AID 2283482). The gist of the method: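 Human HepaRG liver cells received test chemicals for 48 h (highest 100 uM, half-log dilutions in 0.5% DMSO). CYP2C19 mRNA induction or loss is read by multiplexed qRT-PCR and fitted in both directions versus vehicle.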

Read-out in another assay: CYP2C8 (gene 1558)
As to the kind of experiment: LTEA_HepaRG_CYP2C8: Life Technologies and Expression Analysis (LTEA) Assay for CYP2C8 using HepaRG (AID 2283483). The gist of the method:
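HepaRG (human liver line), 48 h chemical exposure, 8-pt half-log series from 100 uM, 0.5% DMSO vehicle. Readout: CYP2C8 transcript by qRT-PCR, housekeeping-normalized. Bidirectional fit vs DMSO baseline.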

Read-out in a further assay: CYP2C9 (gene 1559)
Description: LTEA_HepaRG_CYP2C9: Life Technologies and Expression Analysis (LTEA) Assay for CYP2C9 using HepaRG (AID 2283484). The method, boiled down: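 HepaRG, 48 h dosing, 8-pt half-log series, top 100 uM, 0.5% DMSO vehicle. Read-out: CYP2C9 transcript by TaqMan qRT-PCR, housekeeping-normalized (ACTB/GAPDH/POLR2A). Gain or loss fitted vs DMSO baseline.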

Read-out in another assay: CYP2E1 (gene 1571)
Description: LTEA_HepaRG_CYP2E1: Life Technologies and Expression Analysis (LTEA) Assay for CYP2E1 using HepaRG (AID 2283485). The gist of the method: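 Readout is qRT-PCR of CYP2E1 mRNA, normalized to three housekeeping genes and fitted bidirectionally against 0.5% DMSO. HepaRG cells were dosed 48 h at eight concentrations, highest 100 uM with half-log dilutions.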

Read-out in a further assay: CYP4A11 (gene 1579)
As to the kind of experiment: LTEA_HepaRG_CYP4A11: Life Technologies and Expression Analysis (LTEA) Assay for CYP4A11 using HepaRG (AID 2283486). The gist of the method: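 Readout is CYP4A11 mRNA induction or suppression (qRT-PCR, ACTB/GAPDH/POLR2A normalization) in human HepaRG cells after 48 h chemical treatment, concentrations to 100 uM in 0.5% DMSO, fitted bidirectionally against vehicle.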

Read-out in assay [7]: Cytochrome P450 3A4 (Homo sapiens) (UniProt P08684)
As to the kind of experiment: LTEA_HepaRG_CYP3A4: Life Technologies and Expression Analysis (LTEA) Assay for CYP3A4 using HepaRG (AID 2283487). The gist of the method:
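HepaRG, 48 h exposure, 8-pt CRC from 100 uM (half-log), 0.5% DMSO, duplicates; serum-free induction medium. Readout: CYP3A4 mRNA, qRT-PCR, ACTB/GAPDH/POLR2A normalization. Bidirectional fit vs DMSO.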

Read-out in assay [8]: DNA damage-inducible transcript 3 (DDIT3), DDIT3 (gene 1649)
As to the kind of experiment: LTEA_HepaRG_DDIT3: Life Technologies and Expression Analysis (LTEA) Assay for DNA damage-inducible transcript 3 (DDIT3) using HepaRG (AID 2283488). The method, boiled down: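 Cells are human HepaRG liver cells treated for 48 h with eight half-log concentrations up to 100 uM in 0.5% DMSO. Transcript levels come from qRT-PCR normalized to three housekeeping genes, with activity fitted in both directions relative to vehicle.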

Read-out in assay [9]: Pro-epidermal growth factor (Homo sapiens) (UniProt P01133)
As to the kind of experiment: LTEA_HepaRG_EGF: Life Technologies and Expression Analysis (LTEA) Assay for Epidermal growth factor (EGF) using HepaRG (AID 2283489). The method, boiled down:
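EGF expression changes in human HepaRG cells are scored by bidirectional fitting relative to 0.5% DMSO controls. Chemicals are tested at eight half-log concentrations up to 100 uM for 48 h in serum-free induction medium.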

Read-out in assay [10]: Early growth response protein 1 (EGR1) transcription factor, EGR1 (gene 1958)
Description: LTEA_HepaRG_EGR1: Life Technologies and Expression Analysis (LTEA) Assay for Early growth response protein 1 (EGR1) transcription factor using HepaRG (AID 2283490). The gist of the method: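 HepaRG, 48 h exposure, 8-pt half-log series from 100 uM, 0.5% DMSO vehicle; EGR1 transcript by TaqMan qRT-PCR (Fluidigm array), housekeeping-normalized; bidirectional fit relative to DMSO baseline.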

Read-out in assay [11]: Ezrin (EZR), EZR (gene 7430)
As to the kind of experiment: LTEA_HepaRG_EZR: Life Technologies and Expression Analysis (LTEA) Assay for Ezrin (EZR) using HepaRG (AID 2283491). The method, boiled down:
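Read-out is EZR transcript level by qRT-PCR, normalized to three housekeeping genes and fitted bidirectionally against the DMSO control. Human HepaRG cells received test chemicals for 48 h at eight half-log concentrations up to 100 uM in 0.5% DMSO.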

Read-out in the next assay: CYP3A5 (gene 1577)
As to the kind of experiment: LTEA_HepaRG_CYP3A5: Life Technologies and Expression Analysis (LTEA) Assay for CYP3A5 using HepaRG (AID 2283493). The gist of the method:
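Human HepaRG hepatic cells receive 48 h chemical treatment at eight concentrations (half-log steps from 100 uM) in 0.5% DMSO. Expression of CYP3A5 is quantified by Fluidigm qRT-PCR and normalized to three reference genes.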

Read-out in assay [12]: Fatty Acid-Binding Protein 1 (FABP1), FABP1 (gene 2168)
Description: LTEA_HepaRG_FABP1: Life Technologies and Expression Analysis (LTEA) Assay for Fatty Acid-Binding Protein 1 (FABP1) using HepaRG (AID 2283494). The gist of the method: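 qRT-PCR readout of FABP1 transcript (normalized to three housekeeping genes) after 48 h chemical exposure of HepaRG cells; eight concentrations, half-log steps, max 100 uM, 0.5% DMSO vehicle; gain or loss fitted relative to DMSO baseline.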

Read-out in assay [13]: cysteine-aspartic acid protease (CASP8), CASP8 (gene 841)
Description: LTEA_HepaRG_CASP8: Life Technologies and Expression Analysis (LTEA) Assay for cysteine-aspartic acid protease (CASP8) using HepaRG (AID 2283480). The gist of the method:
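qRT-PCR readout of CASP8 mRNA, normalized to three housekeeping genes, after 48 h chemical exposure of HepaRG cells; 8-point half-log series, top 100 uM, 0.5% DMSO vehicle. Bidirectional curve fitting against DMSO baseline.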

Read-out in assay [14]: Cytochrome P450 3A7 (Homo sapiens) (UniProt P24462)
Description: LTEA_HepaRG_CYP3A7: Life Technologies and Expression Analysis (LTEA) Assay for CYP3A7 using HepaRG (AID 2283492). The gist of the method:
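Cells were thawed, plated, cultured 48 h, then treated for a further 48 h with chemicals (eight-point half-log series from 100 uM, 0.5% DMSO). RNA was isolated and CYP3A7 expression quantified by qRT-PCR normalised to ACTB, GAPDH and POLR2A.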

Sequence of Apoptosis regulator Bcl-2 (Homo sapiens) (P10415 whole entry, looked up): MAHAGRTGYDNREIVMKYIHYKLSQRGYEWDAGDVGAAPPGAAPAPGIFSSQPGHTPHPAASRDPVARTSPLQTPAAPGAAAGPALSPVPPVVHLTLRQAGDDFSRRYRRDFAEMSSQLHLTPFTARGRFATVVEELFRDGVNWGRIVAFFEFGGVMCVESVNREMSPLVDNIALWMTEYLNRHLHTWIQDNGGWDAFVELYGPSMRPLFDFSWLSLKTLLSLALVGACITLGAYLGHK
Sequence of Cytochrome P450 3A4 (Homo sapiens) (P08684 whole entry, looked up): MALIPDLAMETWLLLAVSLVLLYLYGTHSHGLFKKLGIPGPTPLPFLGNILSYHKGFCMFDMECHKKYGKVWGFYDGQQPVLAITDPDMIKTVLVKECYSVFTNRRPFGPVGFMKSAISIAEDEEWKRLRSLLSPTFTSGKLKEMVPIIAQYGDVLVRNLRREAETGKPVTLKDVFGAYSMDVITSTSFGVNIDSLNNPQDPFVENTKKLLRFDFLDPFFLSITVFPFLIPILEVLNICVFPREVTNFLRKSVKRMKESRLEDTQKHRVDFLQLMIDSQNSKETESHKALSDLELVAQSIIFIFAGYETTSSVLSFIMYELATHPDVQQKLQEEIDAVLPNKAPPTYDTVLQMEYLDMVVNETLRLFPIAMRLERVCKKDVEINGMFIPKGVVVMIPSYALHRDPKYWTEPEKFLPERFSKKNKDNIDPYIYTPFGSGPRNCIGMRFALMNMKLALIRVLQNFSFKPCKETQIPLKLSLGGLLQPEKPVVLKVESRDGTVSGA
Sequence of Caspase-3 (Homo sapiens) (P42574 whole entry, looked up): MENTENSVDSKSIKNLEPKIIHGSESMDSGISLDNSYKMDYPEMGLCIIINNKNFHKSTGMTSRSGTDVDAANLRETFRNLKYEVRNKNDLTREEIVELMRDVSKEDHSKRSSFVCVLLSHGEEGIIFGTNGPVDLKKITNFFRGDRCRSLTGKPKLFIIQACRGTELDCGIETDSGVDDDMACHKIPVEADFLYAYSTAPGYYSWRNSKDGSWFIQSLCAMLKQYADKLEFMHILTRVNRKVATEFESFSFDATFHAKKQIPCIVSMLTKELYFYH
Sequence of Cytochrome P450 2C19 (Homo sapiens) (P33261 whole entry, looked up): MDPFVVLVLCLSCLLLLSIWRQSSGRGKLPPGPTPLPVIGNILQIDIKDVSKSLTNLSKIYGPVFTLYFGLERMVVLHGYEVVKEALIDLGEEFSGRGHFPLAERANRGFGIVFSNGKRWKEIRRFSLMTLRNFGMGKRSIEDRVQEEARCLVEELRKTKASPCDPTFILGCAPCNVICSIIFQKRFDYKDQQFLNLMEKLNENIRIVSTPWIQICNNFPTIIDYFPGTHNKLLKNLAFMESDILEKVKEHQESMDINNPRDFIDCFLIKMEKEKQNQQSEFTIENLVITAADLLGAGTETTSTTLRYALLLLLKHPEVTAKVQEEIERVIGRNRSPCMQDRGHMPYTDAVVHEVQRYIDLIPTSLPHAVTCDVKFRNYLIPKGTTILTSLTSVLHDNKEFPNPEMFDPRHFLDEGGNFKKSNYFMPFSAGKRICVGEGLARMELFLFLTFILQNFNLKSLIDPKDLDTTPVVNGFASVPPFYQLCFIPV
Sequence of Cytochrome P450 3A7 (Homo sapiens) (P24462 whole entry, looked up): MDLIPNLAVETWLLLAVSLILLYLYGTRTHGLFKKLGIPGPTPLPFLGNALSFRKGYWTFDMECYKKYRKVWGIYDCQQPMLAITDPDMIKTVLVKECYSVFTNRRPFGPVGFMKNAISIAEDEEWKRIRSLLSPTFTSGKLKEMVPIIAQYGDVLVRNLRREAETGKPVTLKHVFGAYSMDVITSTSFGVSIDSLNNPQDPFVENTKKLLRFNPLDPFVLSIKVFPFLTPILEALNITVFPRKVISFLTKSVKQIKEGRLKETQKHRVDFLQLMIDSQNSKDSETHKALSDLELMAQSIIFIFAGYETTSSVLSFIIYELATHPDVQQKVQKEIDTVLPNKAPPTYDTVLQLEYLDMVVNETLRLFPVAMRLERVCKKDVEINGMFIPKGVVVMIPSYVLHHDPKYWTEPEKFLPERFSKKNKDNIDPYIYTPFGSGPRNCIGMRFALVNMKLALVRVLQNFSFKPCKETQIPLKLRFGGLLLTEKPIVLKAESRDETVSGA

As usually defined, the AC50 is the concentration at which the activity in the assay is half-maximal. Take `C[C@]12CC[C@@H]3c4ccc(O)cc4CC[C@H]3[C@@H]1CC[C@H]2O`: the result (in assay [1]; in [2]; with Caspase-3 (Homo sapiens); in assay [3]; in [4]; with CYP2C9 (gene 1559)) was inactive. The call (in [7]; in assay [8]; in assay [9]; in [10]; in assay [11]; with CYP3A5 (gene 1577)) was inactive. For the same molecule, the concentration at half-maximal activity (AC50) in assay [5] was 1.19 µM (active); in assay [6], 3.77 µM (active); with CYP2C8 (gene 1558), 1.46 µM (active); in the assay with CYP2E1 (gene 1571), 88.4 µM (active); with CYP4A11 (gene 1579) it was 78.2 µM (active); in assay [12], 74.3 µM (active).

In the case of `COc1cc(C(=O)NC2CCN(C)CC2)ccc1Nc1ncc2c(n1)N(C1CCCC1)CC(F)(F)C(=O)N2C`, the call (in [1]; in the assay with CYP2C8 (gene 1558); in [7]; in assay [9]; in the assay with CYP3A5 (gene 1577)) was inactive. The AC50 is 4.65 µM (active) in [2]; 11.1 µM (active) with Caspase-3 (Homo sapiens); 4.65 µM (active) in assay [4]; 16.2 µM (active) in assay [13]; 0.151 µM (active) in [5]; 4.65 µM (active) in assay [6]. Moreover, the AC50 with CYP2C9 (gene 1559) is 3.9 µM (active); with CYP2E1 (gene 1571), 22.9 µM (active); with CYP4A11 (gene 1579) it was 3.34 µM (active); in assay [8], 83 µM (active); in assay [10], 9.31 µM (active); in [11], 28.7 µM (active). Besides, the AC50 in assay [12] is 6.44 µM (active).

With `CC(C)(C)c1cc(/C=C2\SC(N)=NC2=O)cc(C(C)(C)C)c1O`, the half-maximal activity concentration (AC50) is 21.1 µM (active) in assay [1]; 15.8 µM (active) in [2]; 15.8 µM (active) with Caspase-3 (Homo sapiens); 27.8 µM (active) in [13]; 93.7 µM (active) in assay [5]; 26.3 µM (active) in assay [6]. The AC50 with CYP2C9 (gene 1559) is 12.2 µM (active); with CYP4A11 (gene 1579), 29.1 µM (active); in [7], 90.9 µM (active); in assay [8], 22.8 µM (active); in [10] it was 50 µM (active); in assay [14], 27.6 µM (active). For the same molecule, the values for the concentration at half-maximal activity (AC50) (with CYP3A5 (gene 1577); in assay [12]) were 93.5 µM (active) and 14.8 µM (active), respectively. Moreover, the molecule was classed as inactive (in assay [3]; in assay [4]; in the assay with CYP2C8 (gene 1558); in [9]; in assay [11]).
